Compounds without any hit were thinned out: in the full panel of roughly 79,000, 15% have a hit. A number with no mark means an inactive call. The source made the active and inactive calls. Cut-off read from the data, not from the text of the source: active = growth inhibition above about 70%; inactive = the rest.

Experiment [1] can be described thus: NCI Yeast Anticancer Drug Screen. Data for the rad50 strain (AID 155).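 Note: 0% = growth of vehicle-only cultures of the same strain.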 As to conditions: S. cerevisiae rad50 strain growth inhibition, stronger effect = higher value. Summed up: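 Genetically altered yeast (DNA repair pathway); compound treatment; growth inhibition vs vehicle ctrl.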
Experiment [2] in a line: NCI Yeast Anticancer Drug Screen. Data for the mec2-1 strain (AID 157). The note with it: S. cerevisiae mec2-1 strain, stronger effect = higher value. An outline of the steps:
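Vehicle-treated cultures served as reference for growth inhibition of compound-exposed mec2-1 yeast.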

Experiment [3] can be described thus: NCI Yeast Anticancer Drug Screen. Data for the sgs1 mgt1 strain (AID 161).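 Note: 0% = growth of cultures given vehicle only.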 As to conditions: S. cerevisiae sgs1 mgt1 strain, stronger effect = higher value. Summed up:
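Mutant yeast exposed to compound; growth scored against vehicle-only wells.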

Experiment [4] is described as follows: NCI Yeast Anticancer Drug Screen. Data for the cln2 rad14 strain (AID 165).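 Note: 0% = growth equal to vehicle treated cultures.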 The note with it: S. cerevisiae cln2 rad14 strain, stronger effect = higher value. An outline of the steps: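 Each compound was tested on cln2 rad14 yeast. Inhibition of growth was calculated against vehicle-exposed controls.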
Experiment [5] in a line: NCI Yeast Anticancer Drug Screen. Data for the bub3 strain (AID 167). As to conditions: S. cerevisiae bub3 mutant strain, stronger effect = higher value. An outline of the steps: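 Yeast carrying a defined mutation is treated with each compound, and growth is compared with that of vehicle-exposed cells to give inhibition.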
The nature of experiment [6]: NCI Yeast Anticancer Drug Screen. Data for the mlh1 rad18 strain (AID 175). The note with it: S. cerevisiae mlh1 rad18 strain growth inhibition, stronger effect = higher value. Summed up: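 Vehicle-treated cultures served as the reference for growth inhibition in a yeast strain carrying DNA damage repair alterations exposed to each compound.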
Where [7] appears, read: at 5.0 µM (retest, dose inferred, filed as 0.5).
Setting [8] is: at 50.0 µM (retest, dose inferred, filed as 5.0).

Turning to `Cc1c(Cl)nc(-c2ccccc2)nc1C(=O)CCl`, the growth inhibition in experiment [1] (setting [7]) was 43%; in experiment [1] (setting [8]) it was 78% (active); in experiment [1] (at 50.0 µM) it was 22.1%; in experiment [2] (setting [7]), 67%; in experiment [2] (setting [8]) it was 91% (active); in experiment [2] (at 50.0 µM) it was -0.1%. Besides, the growth inhibition in experiment [3] (setting [7]) was 90% (active); in experiment [3] (setting [8]), 93% (active); in experiment [3] (at 50.0 µM) it was 70.5% (active); in experiment [4] (setting [7]) it was 22%; in experiment [4] (setting [8]), 66%; in experiment [4] (at 50.0 µM), 9.45%. Further, the growth inhibition in experiment [5] (setting [7]) was 38%; in experiment [5] (setting [8]), 86% (active); in experiment [5] (at 50.0 µM), -34.3%; in experiment [6] (setting [7]), 65%; in experiment [6] (setting [8]), 89% (active); in experiment [6] (at 50.0 µM), 4.5%.

Turning to `FC(F)(F)C(C1=NC(C(F)(F)F)(C(F)(F)F)N=C(N2CCOCC2)O1)C(F)(F)F`, the growth inhibition was 24% in experiment [1] (setting [7]); 33% in experiment [1] (setting [8]); 24.8% in experiment [1] (at 50.0 µM); 16% in experiment [2] (setting [7]); 28% in experiment [2] (setting [8]); 71.8% (active) in experiment [2] (at 50.0 µM). Further, the growth inhibition in experiment [3] (setting [7]) was 20%; in experiment [3] (setting [8]), 48%; in experiment [3] (at 50.0 µM), 30.4%; in experiment [4] (setting [7]), 26%; in experiment [4] (setting [8]), 45%; in experiment [4] (at 50.0 µM), 60.4%. Further, the growth inhibition in experiment [5] (setting [7]) was 36%; in experiment [5] (setting [8]), 80% (active); in experiment [5] (at 50.0 µM), 13.6%; in experiment [6] (setting [7]) it was 51%; in experiment [6] (setting [8]) it was 66%; in experiment [6] (at 50.0 µM), 39.6%.

As for `CC1CN(CC(O)c2ccc(Br)cc2)CC(C)O1` (configuration not stated), the growth inhibition in experiment [1] (setting [7]) is 13%; in experiment [1] (setting [8]), 30%; in experiment [1] (at 50.0 µM) it was 58.5%; in experiment [2] (setting [7]), 6%; in experiment [2] (setting [8]) it was 28%; in experiment [2] (at 50.0 µM), 34.2%. In addition, the growth inhibition in experiment [3] (setting [7]) was 8%; in experiment [3] (setting [8]), 56%; in experiment [3] (at 50.0 µM), 66.5%; in experiment [4] (setting [7]) it was 8%; in experiment [4] (setting [8]), 46%; in experiment [4] (at 50.0 µM), 68.7%. In addition, the growth inhibition in experiment [5] (setting [7]) was 12%; in experiment [5] (setting [8]), 48%; in experiment [5] (at 50.0 µM) it was 54.6%; in experiment [6] (setting [7]), 29%; in experiment [6] (setting [8]) it was 61%; in experiment [6] (at 50.0 µM), 41.8%.

Consider `O=C1C=CC(=O)N1C1CCCCC1`, for which the growth inhibition in experiment [1] (setting [7]) was 93% (active); in experiment [1] (setting [8]), 99% (active); in experiment [1] (at 50.0 µM), 99.6% (active); in experiment [2] (setting [7]), 60%; in experiment [2] (setting [8]), 100% (active); in experiment [2] (at 50.0 µM), 99.7% (active). The growth inhibition was 95% (active) in experiment [3] (setting [7]); 99% (active) in experiment [3] (setting [8]); 99.5% (active) in experiment [3] (at 50.0 µM); 30% in experiment [4] (setting [7]); 99% (active) in experiment [4] (setting [8]); 99.8% (active) in experiment [4] (at 50.0 µM). Further, the growth inhibition was 90% (active) in experiment [5] (setting [7]); 99% (active) in experiment [5] (setting [8]); 99.7% (active) in experiment [5] (at 50.0 µM); 98% (active) in experiment [6] (setting [7]); 99% (active) in experiment [6] (setting [8]); 99.6% (active) in experiment [6] (at 50.0 µM).

Turning to `CCOC(=O)CCC(NC(=O)c1ccc(NC(OC)c2nc3cc(C(F)(F)F)ccc3nc2-c2ccccc2)cc1)C(=O)OCC` (configuration not stated), the growth inhibition in experiment [1] (setting [7]) is 88% (active); in experiment [1] (setting [8]), 88% (active); in experiment [1] (at 50.0 µM) it was 92.8% (active); in experiment [2] (setting [7]) it was 78% (active); in experiment [2] (setting [8]), 78% (active); in experiment [2] (at 50.0 µM), 93.2% (active). The growth inhibition in experiment [3] (setting [7]) is 90% (active); in experiment [3] (setting [8]), 90% (active); in experiment [3] (at 50.0 µM), 93.8% (active); in experiment [4] (setting [7]), 80% (active); in experiment [4] (setting [8]) it was 80% (active); in experiment [4] (at 50.0 µM) it was 92.7% (active). Also, the growth inhibition in experiment [5] (setting [7]) was 84% (active); in experiment [5] (setting [8]) it was 84% (active); in experiment [5] (at 50.0 µM) it was 91.8% (active); in experiment [6] (setting [7]), 92% (active); in experiment [6] (setting [8]), 92% (active); in experiment [6] (at 50.0 µM), 91.9% (active).

Consider `Oc1ccc(/C=N/NC(=S)Nc2ccccc2)nc1`, for which the growth inhibition in experiment [1] (setting [7]) is 1%; in experiment [1] (setting [8]) it was 53%; in experiment [1] (at 50.0 µM), 82.8% (active); in experiment [2] (setting [7]), 4%; in experiment [2] (setting [8]), 60%; in experiment [2] (at 50.0 µM) it was 86.8% (active). Further, the growth inhibition is 6% in experiment [3] (setting [7]); 69% in experiment [3] (setting [8]); 82.8% (active) in experiment [3] (at 50.0 µM); -9% in experiment [4] (setting [7]); 42% in experiment [4] (setting [8]); 68.7% in experiment [4] (at 50.0 µM). The growth inhibition in experiment [5] (setting [7]) was 11%; in experiment [5] (setting [8]), 72% (active); in experiment [5] (at 50.0 µM), 84.3% (active); in experiment [6] (setting [7]), 0%; in experiment [6] (setting [8]) it was 78% (active); in experiment [6] (at 50.0 µM), 84.2% (active).

On to `COc1ccc(-n2c(=O)c3[nH]c(=S)[nH]c3n(-c3ccc(OC)cc3)c2=S)cc1`, for which the growth inhibition in experiment [1] (setting [7]) is 21%; in experiment [1] (setting [8]), 25%; in experiment [1] (at 50.0 µM), 25.5%; in experiment [2] (setting [7]) it was 1%; in experiment [2] (setting [8]), 16%; in experiment [2] (at 50.0 µM), 44%. Further, the growth inhibition in experiment [3] (setting [7]) is 7%; in experiment [3] (setting [8]), 23%; in experiment [3] (at 50.0 µM) it was -47.7%; in experiment [4] (setting [7]), 3%; in experiment [4] (setting [8]) it was 25%; in experiment [4] (at 50.0 µM), -1%. Further, the growth inhibition in experiment [5] (setting [7]) was -44%; in experiment [5] (setting [8]), 13%; in experiment [5] (at 50.0 µM), -41.8%; in experiment [6] (setting [7]), 14%; in experiment [6] (setting [8]), 19%; in experiment [6] (at 50.0 µM) it was -29.9%.

For `C/C(=N\NC(=S)NCc1ccccc1)c1nccnc1C`, the growth inhibition was 23% in experiment [1] (setting [7]); 98% (active) in experiment [1] (setting [8]); 90.9% (active) in experiment [1] (at 50.0 µM); 19% in experiment [2] (setting [7]); 99% (active) in experiment [2] (setting [8]); 89% (active) in experiment [2] (at 50.0 µM). The growth inhibition in experiment [3] (setting [7]) was 35%; in experiment [3] (setting [8]), 99% (active); in experiment [3] (at 50.0 µM) it was 82.9% (active); in experiment [4] (setting [7]) it was 35%; in experiment [4] (setting [8]) it was 98% (active); in experiment [4] (at 50.0 µM) it was 85.9% (active). Also, the growth inhibition was 52% in experiment [5] (setting [7]); 99% (active) in experiment [5] (setting [8]); 83.3% (active) in experiment [5] (at 50.0 µM); 27% in experiment [6] (setting [7]); 98% (active) in experiment [6] (setting [8]); 91.7% (active) in experiment [6] (at 50.0 µM).

Turning to `Nc1c(O)c(Cl)cc(Cl)c1Cl`, the growth inhibition is 4% in experiment [1] (setting [7]); 94% (active) in experiment [1] (setting [8]); 96.2% (active) in experiment [1] (at 50.0 µM); -4% in experiment [2] (setting [7]); 95% (active) in experiment [2] (setting [8]); 98.9% (active) in experiment [2] (at 50.0 µM). The growth inhibition in experiment [3] (setting [7]) is 1%; in experiment [3] (setting [8]) it was 80% (active); in experiment [3] (at 50.0 µM), 96.6% (active); in experiment [4] (setting [7]), -3%; in experiment [4] (setting [8]), 70% (active); in experiment [4] (at 50.0 µM) it was 74.6% (active). Also, the growth inhibition is 5% in experiment [5] (setting [7]); 96% (active) in experiment [5] (setting [8]); 98.4% (active) in experiment [5] (at 50.0 µM); -1% in experiment [6] (setting [7]); 93% (active) in experiment [6] (setting [8]); 99% (active) in experiment [6] (at 50.0 µM).

The values above are taken from PubChem BioAssay (NCI).
